Data reported in article PMC7819943, “Rice protein-binding microarrays: a tool to detect cis-acting elements near promoter regions in rice”.
Over roughly 35,000 sequences, “fluorescence intensity (a.u.)” has its median near 10,000; the highest 2% begin near 52,000. The sample as a whole holds a higher share of the highest values than the screen did.

These sequences were tested against T1, OsWOX13 (Oryza sativa, UniProt Q5QMM3 1-267) (assay: protein-binding microarray (RPBM); PBS, 2% BSA, 51.3 ng/ul salmon testes DNA, 50 uM zinc acetate, 200 nM TF, 25 C, 1 h; high values mean tight binding). Conditions: protein: recombinant; tags: N-terminal polyhistidine and DsRed monomer fusion (pET32a); label: CyDye5-dUTP incorporated in the synthesized complementary strand; 3' TTTTT single-stranded linker to array surface; dsDNA, one strand shown.
T1 sequence: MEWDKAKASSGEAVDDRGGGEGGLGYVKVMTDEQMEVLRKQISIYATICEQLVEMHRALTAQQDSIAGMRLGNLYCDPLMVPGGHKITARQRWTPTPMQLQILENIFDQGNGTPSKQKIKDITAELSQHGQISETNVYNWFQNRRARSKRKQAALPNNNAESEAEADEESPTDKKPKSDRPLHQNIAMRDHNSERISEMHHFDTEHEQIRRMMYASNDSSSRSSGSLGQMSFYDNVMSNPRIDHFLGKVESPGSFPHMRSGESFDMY
How it was run: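 Transcription factors were each fused at the N-terminus to a polyhistidine tag plus DsRed and expressed in E. coli BL21-CodonPlus before Ni–NTA purification. Binding to a double-stranded custom Agilent array was carried out with 200 nM protein at 25 °C for 1 h in PBS, 2% BSA, salmon testes DNA and 50 µM zinc acetate. The binding signal is per-feature fluorescence intensity, in arbitrary units, on an Axon 4000B scanner.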
“AGTTCCCTCTAATTATAATTATAATGTCCTTGGTTTAGGACGGAGTCACCTAGTGCAG” was tested, and the binding signal was 16200 fluorescence intensity (a.u.). For “TCAATTAATTAATTAATTAACTACACTTTCACACGAGTCTCGGAGTCACCTAGTGCAG”, the binding signal was 52700 fluorescence intensity (a.u.). For “CACCTGACTGATTGGATTGGTATCGATCCAAGCCTATCAGCGGAGTCACCTAGTGCAG”, the binding signal was 57100 fluorescence intensity (a.u.). “TTCTTGATGGAAATTGAAATTGTGTGTGTGGGATGCAGGACGGAGTCACCTAGTGCAG” was tested, and the binding signal was 46400 fluorescence intensity (a.u.). “CCAAAATATATTAATTAGCTCAGGTATGTACCCGCCCAATCGGAGTCACCTAGTGCAG” was tested, and the binding signal was 10700 fluorescence intensity (a.u.). For “TGCTTGTAATTTCTATAAAATTAGCAGTATTTTGATGCTACGGAGTCACCTAGTGCAG”, the binding signal was 9240 fluorescence intensity (a.u.). For “CAAACTAATAATTTGGCTTTTGGCTTCTGCTGAAGCAAGTCGGAGTCACCTAGTGCAG”, the binding signal was 4830 fluorescence intensity (a.u.). “TATCTGATGAGAGCAGATTGCCACACATCACAGCATGCAGCGGAGTCACCTAGTGCAG” was tested, and the binding signal was 10300 fluorescence intensity (a.u.). With “AGAGATCGAGATTGACACACAACGTGGTTCACGCGTGCGCCGGAGTCACCTAGTGCAG” the binding signal was 23100 fluorescence intensity (a.u.). For “CAACAGATTAATGACATGTCAACAGCTGCATGCTCTAGCTCGGAGTCACCTAGTGCAG”, the binding signal was 14200 fluorescence intensity (a.u.). For “GCTTAATTGATTAATTTGCTGGACGAGGAATCTTCTATGTCGGAGTCACCTAGTGCAG”, the binding signal was 64600 fluorescence intensity (a.u.). In the case of “GTTTAAAGAAATTGATGAAAGAAAAGCTTCATTGTTGGCTCGGAGTCACCTAGTGCAG”, the binding signal is reported as 6180 fluorescence intensity (a.u.). With “GACTTGTAATTTGTAGCAGTGGTAAGAAATAAATCTGACCCGGAGTCACCTAGTGCAG” the binding signal was 3900 fluorescence intensity (a.u.). With “AGTTTTACAATAAATTTACTGTTATAAATATACATTTAACCGGAGTCACCTAGTGCAG” the binding signal was 6140 fluorescence intensity (a.u.). “GTATATTTAATAATAAATCAACTCGCAATGAGACAAAATGCGGAGTCACCTAGTGCAG” was tested, and the binding signal was 4570 fluorescence intensity (a.u.). For “CCTTAATTAATTAATTTCTAGATCTCAAGAGGGCAACAGACGGAGTCACCTAGTGCAG”, the binding signal was 57200 fluorescence intensity (a.u.). With “CACTATCTGATCCTAATTACACACTGATGCAGGGGTAAATCGGAGTCACCTAGTGCAG” the binding signal was 3790 fluorescence intensity (a.u.). In the case of “GCTCTATCACAAAATAAACTAGAGTTATGAAGCTGGATTTCGGAGTCACCTAGTGCAG”, the binding signal is reported as 4850 fluorescence intensity (a.u.). For “GGATGAAATTAGCCCATCAGCAATTACGTGTAGGCCGTAGCGGAGTCACCTAGTGCAG”, the binding signal was 3690 fluorescence intensity (a.u.). For “TCATGATTAAGATGGGCTCACTATGTAATTTTATTTATAACGGAGTCACCTAGTGCAG”, the binding signal was 8240 fluorescence intensity (a.u.). In the case of “ATTGGACCTGAACACTGCTAATTAATTGGTATAAGTCATCCGGAGTCACCTAGTGCAG”, the binding signal is reported as 8360 fluorescence intensity (a.u.). For “ATAATTATTTAAATTATATGCATACACCTAGGTGCCATGGCGGAGTCACCTAGTGCAG”, the binding signal was 38800 fluorescence intensity (a.u.). “AAAATAGTTAATACTCAATTAATCATGAGCTAATGGCTCACGGAGTCACCTAGTGCAG” was tested, and the binding signal was 9240 fluorescence intensity (a.u.). For “CCAAATTAAGCCATTAATTAATAAAACAATATCATTAGGACGGAGTCACCTAGTGCAG”, the binding signal was 28900 fluorescence intensity (a.u.). “TAATAATTAGTGATTAATTATCCTGACCATTGATTCAACACGGAGTCACCTAGTGCAG” was tested, and the binding signal was 48300 fluorescence intensity (a.u.). “AATCAACTAACTAATCATGGGATTAACCAAAACTAATTCTCGGAGTCACCTAGTGCAG” was tested, and the binding signal was 3800 fluorescence intensity (a.u.). With “TAATAATTATAATTAATTACCGGAGTTACTTATTCTAAACCGGAGTCACCTAGTGCAG” the binding signal was 60400 fluorescence intensity (a.u.). With “AGTAATTGATTAATTTTGTGACAGAGGTGGTCACTATATGCGGAGTCACCTAGTGCAG” the binding signal was 61000 fluorescence intensity (a.u.). “ATAAATAACTTTGATATAAATTGTTTGAATAAAACTAATGCGGAGTCACCTAGTGCAG” was tested, and the binding signal was 14300 fluorescence intensity (a.u.). “GTAGTTAATTGTAAACACTGTACTAAGCAGTATACATTTTCGGAGTCACCTAGTGCAG” was tested, and the binding signal was 20300 fluorescence intensity (a.u.). In the case of “TGAGTAATTGATAGTGACACGGCTATCCAACCAATCCAGGCGGAGTCACCTAGTGCAG”, the binding signal is reported as 65100 fluorescence intensity (a.u.). For “CTATACAACAAATCATTAATTAGGCTCAAAAGAAAGAAAGCGGAGTCACCTAGTGCAG”, the binding signal was 11100 fluorescence intensity (a.u.). In the case of “TACTAATTTTGAATTTAGAGCTATTAACCAATAAATTGTTCGGAGTCACCTAGTGCAG”, the binding signal is reported as 12200 fluorescence intensity (a.u.). With “GATTGATGCAATTTAAATTATACTTAGTATTGGTGTATAACGGAGTCACCTAGTGCAG” the binding signal was 11400 fluorescence intensity (a.u.). In the case of “TTTGATGGGAATTTGTTTCAGATATGCTTACGTGCACATACGGAGTCACCTAGTGCAG”, the binding signal is reported as 13800 fluorescence intensity (a.u.). In the case of “TGACTTGATTAATTGCTTCTATGTTTGGCACCCAATTAATCGGAGTCACCTAGTGCAG”, the binding signal is reported as 44900 fluorescence intensity (a.u.). In the case of “TTTTGATGAAATAAACTATGAAAATCCTGTGAAATTCATGCGGAGTCACCTAGTGCAG”, the binding signal is reported as 7340 fluorescence intensity (a.u.). “ATATGATAATAATTATTTAAAGAAATAAATTTATTTTGGACGGAGTCACCTAGTGCAG” was tested, and the binding signal was 28700 fluorescence intensity (a.u.). In the case of “AACCAGATTCACCGTGATTAGTTTCACCCTAGTCTAGTCTCGGAGTCACCTAGTGCAG”, the binding signal is reported as 10800 fluorescence intensity (a.u.). In the case of “GCCAAATTGACAGAGTTACCTCGCTATATAAGGCTGCCCACGGAGTCACCTAGTGCAG”, the binding signal is reported as 57600 fluorescence intensity (a.u.). For “TGTGTTAAACTATATAATTTTCTCTAAAACATAATGGTACCGGAGTCACCTAGTGCAG”, the binding signal was 3720 fluorescence intensity (a.u.). “CCAAGCAAATAATCCGATAGATTGAATCGGTGAGTTACCACGGAGTCACCTAGTGCAG” was tested, and the binding signal was 9630 fluorescence intensity (a.u.).
